The values below come from PubChem BioAssay (NCI).

About 83,000 compounds went through this panel and 20% of them were active in at least one assay; those are over-represented in the sample as a whole.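 Testing used 96-well plates and a 48-hour single-concentration exposure. Example: -40 means 40% of the starting cells died.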 Values without a mark were called inactive. Calls of active or inactive are those of the source. The calls were made as follows: active = growth percent below 10; inactive = the rest.

Holding throughout (assay): NCI-60 one-dose screen, 48 h (100 = growth as untreated, 0 = no growth, -100 = all killed)
One assay deals with HCT-15 colon. The following applies: 10 µM unless noted.
The next assay concerns HT29 colon. As to conditions: 10 µM unless noted.
The test system of the next assay is SNB-75 CNS. The following applies: 10 µM unless noted.
The next assay relates to SNB-19 CNS. The following applies: 10 µM unless noted.
The next assay has as its system U251 CNS. The following applies: 10 µM unless noted.
Another assay deals with PC-3 prostate. As to conditions: 10 µM unless noted.
A further assay concerns SK-MEL-5 melanoma. As to conditions: 10 µM unless noted.
Another assay relates to UACC-62 melanoma. As to conditions: 10 µM unless noted.
A further assay deals with SK-MEL-28 melanoma. As to conditions: 10 µM unless noted.
For another assay, the system named is SK-MEL-2 melanoma. The following applies: 10 µM unless noted.
Another assay deals with EKVX NSCLC. The following applies: 10 µM unless noted.
Another assay relates to SN12C renal. The following applies: 10 µM unless noted.
The next assay concerns UO-31 renal. The following applies: 10 µM unless noted.
A further assay relates to TK-10 renal. The following applies: 10 µM unless noted.
A further assay has as its system ACHN renal. The following applies: 10 µM unless noted.
For a further assay, the system named is CAKI-1 renal. As to conditions: 10 µM unless noted.
In another assay the test system is A498 renal. As to conditions: 10 µM unless noted.
The test system of another assay is CCRF-CEM leukemia. The following applies: 10 µM unless noted.
The test system of a further assay is MOLT-4 leukemia. The following applies: 10 µM unless noted.
For another assay, the system named is LOX IMVI melanoma. The following applies: 10 µM.

With `CN(C)c1ccc(/C=C/C(=O)c2ccc(NC(N)=O)cc2)cc1`, the growth in the assay with HCT-15 colon was 84.9%; in the assay with HT29 colon, 95.2%; in the assay on SNB-75 CNS, 67.4%; in the assay on SNB-19 CNS it was 80.1%; with U251 CNS, 69%; with PC-3 prostate it was 98.4%. Also, the growth in the assay on SK-MEL-5 melanoma is 97.6%; with UACC-62 melanoma, 92.2%; in the assay on SK-MEL-28 melanoma, 104%; in the assay on SK-MEL-2 melanoma, 103%; in the assay with EKVX NSCLC, 89.3%; with SN12C renal it was 93.3%. Also, the growth in the assay on UO-31 renal is 68.3%; in the assay with TK-10 renal, 97.7%; in the assay on ACHN renal, 103%; with CAKI-1 renal, 87.8%; in the assay with A498 renal, 115%; with CCRF-CEM leukemia it was 92.8%. In addition, the growth in the assay with MOLT-4 leukemia is 91.7%.

As to `CCN(CC)c1ccc2nc3ccc(N=Nc4ccc(N(C)C)cc4)cc3[n+](-c3ccccc3)c2c1`, the growth is -10.3% (active) in the assay with HCT-15 colon; -31.8% (active) with HT29 colon; -98.9% (active) in the assay with SNB-75 CNS; 40.3% with SNB-19 CNS; -52% (active) in the assay with U251 CNS; 6.24% (active) in the assay with PC-3 prostate. The growth in the assay on SK-MEL-5 melanoma was -97.4% (active); with UACC-62 melanoma, -59.1% (active); with LOX IMVI melanoma, -91.9% (active); in the assay on SK-MEL-2 melanoma it was -37.1% (active); with EKVX NSCLC, -75.2% (active); in the assay on UO-31 renal, -55.1% (active). Also, the growth was 5.74% (active) in the assay with TK-10 renal; -79.4% (active) with ACHN renal; -27.8% (active) in the assay with CAKI-1 renal; -25.1% (active) in the assay with A498 renal; -21% (active) in the assay on CCRF-CEM leukemia; -20.1% (active) with MOLT-4 leukemia.

With `O=C(NC(=S)N1CC=CCC1)c1ccccc1`, the growth with HCT-15 colon is 102%; with HT29 colon, 100%; in the assay with SNB-75 CNS it was 111%; in the assay on SNB-19 CNS it was 105%; in the assay on U251 CNS, 104%; in the assay on PC-3 prostate it was 98.5%. Besides, the growth is 104% in the assay on SK-MEL-5 melanoma; 107% with UACC-62 melanoma; 107% in the assay on LOX IMVI melanoma; 84.4% in the assay with SK-MEL-2 melanoma; 111% in the assay with EKVX NSCLC; 88.4% with SN12C renal. Further, the growth in the assay on UO-31 renal is 87%; in the assay with TK-10 renal it was 94.5%; with ACHN renal, 94.3%; with CAKI-1 renal, 105%; in the assay on A498 renal, 93.1%; in the assay on CCRF-CEM leukemia, 121%. Further, in the assay on MOLT-4 leukemia, the growth was 94.2%.

`C=C(OC(C)=O)c1ccccc1`: the growth is 114% in the assay with HCT-15 colon; 98.4% in the assay with HT29 colon; 98% with SNB-75 CNS; 106% in the assay on SNB-19 CNS; 89.8% with U251 CNS; 79.4% in the assay on PC-3 prostate. For the same compound, the growth in the assay on SK-MEL-5 melanoma is 101%; in the assay on UACC-62 melanoma, 97%; in the assay with LOX IMVI melanoma, 94.4%; in the assay on SK-MEL-2 melanoma it was 96.9%; in the assay on EKVX NSCLC, 111%; in the assay on SN12C renal, 96%. The growth is 101% in the assay on UO-31 renal; 100% in the assay on TK-10 renal; 115% in the assay with ACHN renal; 100% in the assay with CAKI-1 renal; 95.3% in the assay on A498 renal; 83.5% in the assay with CCRF-CEM leukemia.

Regarding `CCCCN(C(=O)CC)c1ccccc1`, the growth in the assay on HCT-15 colon is 108%; with HT29 colon it was 100%; in the assay with SNB-75 CNS it was 89.8%; with SNB-19 CNS, 99.9%; with U251 CNS it was 97.6%; in the assay with PC-3 prostate, 103%. Also, the growth is 100% in the assay on SK-MEL-5 melanoma; 99.2% with UACC-62 melanoma; 97.4% with LOX IMVI melanoma; 108% in the assay with SK-MEL-2 melanoma; 97% in the assay on EKVX NSCLC; 99.3% in the assay with SN12C renal. In addition, the growth in the assay on UO-31 renal is 86.7%; in the assay with TK-10 renal, 97.2%; in the assay with ACHN renal it was 103%; in the assay on CAKI-1 renal it was 101%; in the assay on A498 renal it was 83.3%; in the assay with CCRF-CEM leukemia, -8.28% (active).

Consider `C=C1SC(=Nc2c(C)cccc2C)N(c2nc(Cl)nc(Cl)n2)C12CCCCC2`, for which the growth is 109% with HCT-15 colon; 108% in the assay with HT29 colon; 96.7% in the assay with SNB-75 CNS; 108% with SNB-19 CNS; 102% in the assay with U251 CNS; 99.3% with PC-3 prostate. The growth was 84.2% with SK-MEL-5 melanoma; 105% in the assay with UACC-62 melanoma; 104% in the assay on LOX IMVI melanoma; 104% in the assay with SK-MEL-28 melanoma; 107% in the assay with SN12C renal; 75.6% in the assay on UO-31 renal. Besides, the growth in the assay on TK-10 renal is 108%; with CAKI-1 renal, 96.6%; in the assay with A498 renal, 113%; in the assay with CCRF-CEM leukemia it was 95.9%; in the assay on MOLT-4 leukemia it was 95.5%.

Take `O=C(NCc1ccco1)Nc1cccc2c(NC(=O)NCc3ccco3)cccc12`: the growth in the assay with HCT-15 colon is 99.2% [100 µM]; in the assay on HT29 colon it was 55.2% [100 µM]; in the assay with SNB-75 CNS it was 49.7% [100 µM]; in the assay on SNB-19 CNS, 52.6% [100 µM]; with U251 CNS, 64.8% [100 µM]; in the assay on PC-3 prostate it was 42.9% [100 µM]. For the same compound, the growth in the assay with SK-MEL-5 melanoma is 90% [100 µM]; with UACC-62 melanoma, 96.6% [100 µM]; in the assay with SK-MEL-28 melanoma it was 91.3% [100 µM]; in the assay on SK-MEL-2 melanoma, 78.2% [100 µM]; in the assay with EKVX NSCLC, 116% [100 µM]; in the assay with SN12C renal it was 33.9% [100 µM]. Besides, the growth was 103% [100 µM] in the assay with UO-31 renal; 131% [100 µM] with TK-10 renal; 106% [100 µM] in the assay with ACHN renal; 100% [100 µM] in the assay on CAKI-1 renal; 110% [100 µM] with A498 renal; 44.7% [100 µM] with CCRF-CEM leukemia. Besides, in the assay with MOLT-4 leukemia, the growth is 59.1% [100 µM].

For the compound `Cc1ccc(S(=O)(=O)Oc2ccc3sc4c(CO)ccc(NCCN(C)C)c4c(=O)c3c2)cc1`, the growth with HCT-15 colon is -93.8% [100 µM] (active); with HT29 colon, -84.3% [100 µM] (active); in the assay with SNB-75 CNS, -92.1% [100 µM] (active); in the assay on SNB-19 CNS, -83.7% [100 µM] (active); with U251 CNS, -74.7% [100 µM] (active); in the assay with PC-3 prostate it was -86.8% [100 µM] (active). The growth in the assay with SK-MEL-5 melanoma is -94.3% [100 µM] (active); in the assay on UACC-62 melanoma it was -95.5% [100 µM] (active); in the assay on SK-MEL-28 melanoma it was -85.1% [100 µM] (active); in the assay on SK-MEL-2 melanoma it was -86.6% [100 µM] (active); in the assay with EKVX NSCLC, -66.7% [100 µM] (active); in the assay with SN12C renal, -94.1% [100 µM] (active). Besides, the growth is -95.6% [100 µM] (active) in the assay with UO-31 renal; -91.1% [100 µM] (active) in the assay on TK-10 renal; -92.7% [100 µM] (active) with ACHN renal; -91% [100 µM] (active) with CAKI-1 renal; -71.6% [100 µM] (active) with A498 renal; -27.9% [100 µM] (active) in the assay on CCRF-CEM leukemia. Besides, the growth in the assay with MOLT-4 leukemia was -34.6% [100 µM] (active).
